Screening results as filed in PubChem BioAssay.
14-3-3 PPI – modulators of 14-3-3 gamma protein binding, primary screen, biochemical, fluorescence polarization. FP, 14-3-3gamma / TMR-pS259-Raf peptide binding. hit rate 0.19% among 160,000. inhibition, % at 40 µM. 14-3-3 protein gamma (Homo sapiens), P61981. AID 422, 2006; in the data active = inhibition above about 30%;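 note: 0% = protein plus tracer without compound and 100% = blank with tracer alone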
Target sequence (P61981 whole entry, looked up): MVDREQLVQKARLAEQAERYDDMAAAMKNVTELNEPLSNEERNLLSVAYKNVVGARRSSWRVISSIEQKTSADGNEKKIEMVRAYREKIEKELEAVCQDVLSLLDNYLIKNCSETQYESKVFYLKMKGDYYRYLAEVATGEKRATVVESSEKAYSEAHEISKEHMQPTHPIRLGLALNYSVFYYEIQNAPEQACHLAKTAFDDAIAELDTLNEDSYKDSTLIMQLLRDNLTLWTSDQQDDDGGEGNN
* hit, by the source's call; + = active, no number. This excerpt belongs to a sample that is enriched for hits.

SMILES	14-3-3 PPI
COc1cc(C=Nc2ccc(NC(C)=O)cc2)cc(OC)c1OC	-1.2
Cc1ccc(C(=O)Nc2cc(-c3nc4ccccc4o3)ccc2Cl)cc1[N+](=O)[O-]	-155.9
CCN(CC)c1ccc2cc(C(=O)c3cc4ccc(N(CC)CC)cc4oc3=O)c(=O)oc2c1	77.2*
Cc1c(C)c2cc(Cl)c(O)c(CN3CCN(C)CC3)c2oc1=O	0.6
O=[N+]([O-])c1cc(S(=O)(=O)C(Cl)(Cl)Br)ccc1NC1CCCCC1	-8.2
CCCCSc1nnc2c(n1)OC(CC)Nc1ccc(Br)cc1-2 (stereo not drawn)	-35.4
Cc1cc([N+](=O)[O-])ccc1NC(=O)C1C(C=C(Cl)Cl)C1(C)C (stereo not drawn)	-3.1
O=[N+]([O-])c1ccccc1-c1ccc(C=Cc2ccc3ccccc3n2)o1	-68.2
O=C(CSc1nnc2ccccn12)Nc1ccc2ccccc2c1	1.1
O=S(=O)(NCc1cccnc1)c1ccc(Cl)c(Cl)c1Cl	0.2
Cc1cc(C)cc(Oc2c(C(F)(F)F)oc3cc(OCC(=O)OC(C)C)ccc3c2=O)c1	0.4
CCSc1nnc2c(n1)OC(c1ccc(N(CC)CC)cc1)Nc1ccccc1-2 (stereo not drawn)	38.9*
Cc1ccc(N=C2C(=O)Nc3ccccc32)cc1	-4.5
COc1ccc(C(=O)Nc2cccnc2)cc1OC	46.9*
CC(=O)Oc1ccc(C(=O)Nc2ccc3oc(-c4ccc(Cl)cc4)nc3c2)cc1	-14.5
COC(=O)c1cc(OC)c(OCc2cc(C(=O)OC)oc2C)c(OC)c1	-1.7
CCN(CC)C(=O)CSc1nnc(CCNC(=O)OC(C)(C)C)o1	-9.6
Cc1cc(Cl)ccc1OC(C)C(=O)Nc1ccc(S(N)(=O)=O)cc1 (stereo not drawn)	-6.2
Cc1ccccc1-n1nc2c(c1NC(=O)c1ccc(C)c([N+](=O)[O-])c1)CSC2	1.6
C=CCn1c(N2C(=O)CC(Cc3ccccc3)C2=O)nc2ccccc21 (stereo not drawn)	-8.2
O=S(=O)(c1ccc2ccccc2c1)N1CCCOC1	3.5
O=C(OCCN1CCCCC1)c1ccccc1F	-2.6
O=c1nc2sc3[nH]c(=O)sc3cc-2s1	149.8*
O=C(O)CC(C(=O)OCC1CCCO1)N1CCOCC1 (stereo not drawn)	-6.2
c1cn(CCCNc2ncnc3sc4c(c23)CCCC4)cn1	-6.4
SMILES	14-3-3 PPI
CCOC(=O)N1CCN(C(=O)CCN2C(=O)COc3ccccc32)CC1	-6.8
CCOc1nc(NCCO)nc(Nc2ccc(I)cc2)n1	-9.0
CN1CCN(c2ccc([N+](=O)[O-])cc2S(=O)(=O)N2CCCC2)CC1	38.7*
Cn1c(=O)c(NC2CCCCC2)c2c3c(cccc31)C(=O)c1ccccc1-2	32.5*
O=C(O)CCCNc1cc(N2CCN(C3CCCCC3)CC2)c2noc3c2c1C(=O)c1ccccc1-3	-103.7
COC(=O)c1ccc(N2C(=O)CSC2c2cccc(OC)c2OC)cc1 (stereo not drawn)	1.2
CN1c2c(ccc3ccccc23)C(C)(C)C12C=Cc1cc([N+](=O)[O-])ccc1O2 (stereo not drawn)	-364.7
O=C(O)C1CCCN1S(=O)(=O)c1ccc(F)cc1 (stereo not drawn)	-6.0
CCOC(=O)c1ccc(N2CCN(c3ccc(F)cc3)CC2)c(NC(=O)Nc2ccc(C)c(C)c2)c1	-11.5
COc1ccccc1-n1c(C)nc2cc(C(=O)O)ccc21	39.6*
COC(=O)CSc1ccc2c3c(cccc13)C(=O)c1ccccc1-2	20.2
Cc1ccc(CSC2=NCCN2C(=O)c2ccc(Br)o2)cc1	-2.4
CC1(C)C(N(O)C(=O)Nc2ccccc2)N(c2cccc(Cl)c2)C(=O)N1O (stereo not drawn)	-5.9
COc1cc(NCCCC(C)N)c2ncccc2c1 (stereo not drawn)	69.8*
CC(=O)c1ccccc1NS(=O)(=O)c1c(C)nn(-c2ccccc2)c1C	-7.6
CCN1CCN(Cc2c(O)c(Cl)cc3c(C)cc(=O)oc23)CC1	17.0
CCOC(=O)C12C(=O)OC(C)(C)C1C2(CC)C(=O)c1ccc(C)cc1 (stereo not drawn)	4.7
CCOc1ccc(NC2=CC(=NS(=O)(=O)c3ccc(CC)cc3)c3ccccc3C2=O)cc1	-7.4
CCOc1ccc(N2C(=O)C3C(c4ccccc4Cl)NN(C(=O)c4cccc(Br)c4)C3C2=O)cc1 (stereo not drawn)	-1.1
COc1ccccc1OCC(=O)NCCc1nc2ccccc2[nH]1	-5.8
Cc1ccc([N+](=O)[O-])cc1S(=O)(=O)N1CCCCC1	5.0
COC(=O)c1sc2nc(-c3ccncc3)cc(C(F)(F)F)c2c1N	-38.1
OC(CN1CCOCC1)CN1CCOCC1	-5.1
O=C(COc1ccc(Br)cc1)Nc1cccnc1	-11.0
COc1ccc(-c2nc(N3CCN(c4ccc(F)cc4)CC3)c3ccccc3n2)cc1OC	-5.0
SMILES	14-3-3 PPI
CC(=O)N1c2c(cc(Br)cc2S(=O)(=O)N2CCN(Cc3ccc4c(c3)OCO4)CC2)CC1C (stereo not drawn)	-17.3
CCn1c(CSc2nc3ccccc3n2C)nc2ccccc21	2.2
CCOC(=O)c1[nH]c2ccccc2c1NC(=O)CCN1CCN(C(=O)OCC)CC1	-2.5
O=C1C=C(C(F)(F)F)c2ccc(NC3CCCCC3)c3cccc1c23	130.7*
CCOC(=O)c1ccc(NC2=CC(=NS(=O)(=O)c3ccc(OC)cc3)c3ccccc3C2=O)cc1	81.7*
Cc1cc(=O)oc2c(CN3CCC(C)CC3)c(O)c(Cl)cc12	60.5*
COc1ccc(Br)c(C=Nc2ccc(N3CCOCC3)cc2)c1O	-39.6
Nc1c(C(=O)c2ccccc2)sc2nc(-c3ccccc3)cc(C(F)(F)F)c12	59.8*
O=C1Nc2ccccc2Oc2cc([N+](=O)[O-])cc(Oc3ccccc3)c21	-78.9
COc1ccc2c3c(cccc13)OCC2=O	-3.9
O=C(CC1Sc2ccccc2NC1=O)NC1CCCC1 (stereo not drawn)	3.8
Cc1cc(C(=O)NCc2ccccc2F)cs1	0.2
Cc1cccc(Oc2cc([N+](=O)[O-])cc3c2C(=O)Nc2ccccc2O3)c1	-83.1
Cc1cc(N/C(=N\S(=O)(=O)c2ccc(Cl)cc2)c2ccc(F)cc2)no1	2.9
COc1ccc(C2C(=O)N(CCc3ccccc3)CC(=O)N2C2CCCC2)cc1 (stereo not drawn)	-3.0
Cn1c(=O)cc(OCCCC(=O)N2CCCC2)c2ccccc21	4.4
O=C(Nc1ccccc1Cl)c1cc(S(=O)(=O)N2CCCc3ccccc32)ccc1F	3.9
O=c1c2c3nc4ccccc4nc3n(Cc3ccccc3)c2ncn1Cc1ccco1	-20.2
NC(=O)c1c(NC(=O)c2ccccc2Cl)sc2c1CCCC2	4.2
C=CCSc1nnc2c(n1)OC=Nc1ccc(Br)cc1-2	-7.1
CCCS(=O)(=O)N1N=C(c2ccc(NS(C)(=O)=O)cc2)CC1c1ccccc1F (stereo not drawn)	70.7*
COc1ccc(CCNC(=O)Cn2c(=O)n(-c3ccccc3)c(=O)c3sccc32)cc1OC	1.0
C/C(O)=c1/c(=O)nc2cccc3c2=c1c1ccccc1c3=O	34.6*
CCCSc1nnc2c(n1)OC(c1ccsc1)Nc1ccc(Br)cc1-2 (stereo not drawn)	-65.3
CN1CCc2c(sc(/N=C/c3cccs3)c2C(N)=O)C1	-37.5
C=CCSc1nnc2c(n1)OC(C)(C)Nc1ccc(Br)cc1-2	111.9*
CCOc1ccccc1-n1cnc2cc(C(=O)NCc3ccco3)ccc21	-13.9
O=C(c1ccccc1)c1ccc(N2CCOCC2)c(F)c1	-4.8
